The source of these data is the supplement of paper PMC11001985.

A number with no mark means an inactive call.

Chain of UniProt P31949 (P31949 whole entry): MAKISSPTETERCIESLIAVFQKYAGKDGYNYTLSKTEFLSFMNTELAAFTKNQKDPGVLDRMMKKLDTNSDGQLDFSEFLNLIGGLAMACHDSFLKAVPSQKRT
Chain of UniProt P15151 (P15151 whole entry): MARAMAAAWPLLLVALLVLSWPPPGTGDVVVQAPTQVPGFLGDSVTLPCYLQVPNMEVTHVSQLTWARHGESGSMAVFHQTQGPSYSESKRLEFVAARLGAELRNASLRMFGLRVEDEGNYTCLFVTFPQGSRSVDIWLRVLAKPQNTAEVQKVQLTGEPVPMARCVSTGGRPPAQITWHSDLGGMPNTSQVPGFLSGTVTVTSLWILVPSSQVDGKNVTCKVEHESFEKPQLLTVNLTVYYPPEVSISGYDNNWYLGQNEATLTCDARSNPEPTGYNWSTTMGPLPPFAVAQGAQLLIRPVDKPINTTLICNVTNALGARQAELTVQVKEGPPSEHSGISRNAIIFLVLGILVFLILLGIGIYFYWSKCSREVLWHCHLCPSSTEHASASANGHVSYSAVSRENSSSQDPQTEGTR
Chain of UniProt P31431 (P31431 whole entry): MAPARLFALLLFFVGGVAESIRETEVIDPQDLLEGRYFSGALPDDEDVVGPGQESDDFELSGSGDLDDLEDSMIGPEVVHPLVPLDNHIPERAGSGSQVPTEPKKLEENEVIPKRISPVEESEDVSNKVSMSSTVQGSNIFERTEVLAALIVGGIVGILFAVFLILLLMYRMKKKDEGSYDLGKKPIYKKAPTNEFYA
Chain of UniProt Q02818 (Q02818 whole entry): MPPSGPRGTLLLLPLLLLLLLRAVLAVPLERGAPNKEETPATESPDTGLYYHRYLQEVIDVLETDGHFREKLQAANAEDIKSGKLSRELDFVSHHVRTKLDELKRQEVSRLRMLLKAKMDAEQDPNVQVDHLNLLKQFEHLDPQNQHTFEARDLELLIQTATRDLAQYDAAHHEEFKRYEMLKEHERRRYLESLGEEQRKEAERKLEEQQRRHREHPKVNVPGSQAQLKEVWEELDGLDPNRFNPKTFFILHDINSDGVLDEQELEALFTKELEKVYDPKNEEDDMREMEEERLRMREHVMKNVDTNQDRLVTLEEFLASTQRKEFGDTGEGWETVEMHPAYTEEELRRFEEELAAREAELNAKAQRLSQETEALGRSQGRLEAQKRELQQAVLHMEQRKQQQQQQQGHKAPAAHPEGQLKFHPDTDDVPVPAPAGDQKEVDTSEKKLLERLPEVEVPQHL
Chain of UniProt O60462 (O60462 whole entry): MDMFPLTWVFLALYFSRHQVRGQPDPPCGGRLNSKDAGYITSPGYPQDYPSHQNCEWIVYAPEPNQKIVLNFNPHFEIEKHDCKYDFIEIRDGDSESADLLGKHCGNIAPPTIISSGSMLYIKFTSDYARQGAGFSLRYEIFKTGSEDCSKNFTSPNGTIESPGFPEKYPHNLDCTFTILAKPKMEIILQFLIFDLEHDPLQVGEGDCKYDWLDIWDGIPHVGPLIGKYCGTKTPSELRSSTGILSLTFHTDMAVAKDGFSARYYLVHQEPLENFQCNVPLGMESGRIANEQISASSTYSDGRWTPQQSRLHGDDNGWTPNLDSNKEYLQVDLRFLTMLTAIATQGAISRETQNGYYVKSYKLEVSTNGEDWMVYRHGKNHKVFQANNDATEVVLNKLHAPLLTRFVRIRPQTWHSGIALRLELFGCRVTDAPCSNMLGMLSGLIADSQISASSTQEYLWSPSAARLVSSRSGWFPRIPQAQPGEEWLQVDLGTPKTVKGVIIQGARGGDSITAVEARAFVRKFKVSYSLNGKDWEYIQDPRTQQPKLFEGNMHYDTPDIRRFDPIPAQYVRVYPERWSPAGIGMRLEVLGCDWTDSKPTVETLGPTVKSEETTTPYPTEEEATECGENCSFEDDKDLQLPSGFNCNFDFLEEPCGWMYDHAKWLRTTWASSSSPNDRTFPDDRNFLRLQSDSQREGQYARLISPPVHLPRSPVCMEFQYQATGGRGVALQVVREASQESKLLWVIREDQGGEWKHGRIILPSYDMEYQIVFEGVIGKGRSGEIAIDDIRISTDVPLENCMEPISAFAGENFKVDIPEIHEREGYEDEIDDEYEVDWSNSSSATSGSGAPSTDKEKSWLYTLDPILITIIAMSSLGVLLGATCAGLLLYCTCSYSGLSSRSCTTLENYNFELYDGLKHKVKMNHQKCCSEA
Chain of UniProt P05556 (P05556 whole entry): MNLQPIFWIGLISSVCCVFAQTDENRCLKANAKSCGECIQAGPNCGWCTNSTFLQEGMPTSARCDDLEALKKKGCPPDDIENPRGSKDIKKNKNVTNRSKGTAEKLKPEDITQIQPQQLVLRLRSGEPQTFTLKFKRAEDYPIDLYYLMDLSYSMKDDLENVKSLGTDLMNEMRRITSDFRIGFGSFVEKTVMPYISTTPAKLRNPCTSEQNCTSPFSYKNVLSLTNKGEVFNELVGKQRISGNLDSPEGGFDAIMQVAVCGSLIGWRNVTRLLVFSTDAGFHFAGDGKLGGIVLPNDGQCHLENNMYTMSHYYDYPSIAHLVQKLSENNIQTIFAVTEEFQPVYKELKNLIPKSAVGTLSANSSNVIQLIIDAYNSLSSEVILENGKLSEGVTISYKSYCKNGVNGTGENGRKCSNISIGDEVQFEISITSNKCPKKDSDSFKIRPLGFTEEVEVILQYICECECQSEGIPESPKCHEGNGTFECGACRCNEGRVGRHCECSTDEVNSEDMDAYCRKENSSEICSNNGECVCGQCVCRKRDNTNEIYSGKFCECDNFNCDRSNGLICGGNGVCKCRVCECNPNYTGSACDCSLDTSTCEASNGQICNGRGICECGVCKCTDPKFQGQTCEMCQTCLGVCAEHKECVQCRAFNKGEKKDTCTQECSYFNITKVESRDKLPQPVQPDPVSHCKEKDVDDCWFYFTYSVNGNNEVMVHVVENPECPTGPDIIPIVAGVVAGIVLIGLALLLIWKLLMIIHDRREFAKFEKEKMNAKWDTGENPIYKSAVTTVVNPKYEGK
Chain of UniProt P06756 (P06756 whole entry): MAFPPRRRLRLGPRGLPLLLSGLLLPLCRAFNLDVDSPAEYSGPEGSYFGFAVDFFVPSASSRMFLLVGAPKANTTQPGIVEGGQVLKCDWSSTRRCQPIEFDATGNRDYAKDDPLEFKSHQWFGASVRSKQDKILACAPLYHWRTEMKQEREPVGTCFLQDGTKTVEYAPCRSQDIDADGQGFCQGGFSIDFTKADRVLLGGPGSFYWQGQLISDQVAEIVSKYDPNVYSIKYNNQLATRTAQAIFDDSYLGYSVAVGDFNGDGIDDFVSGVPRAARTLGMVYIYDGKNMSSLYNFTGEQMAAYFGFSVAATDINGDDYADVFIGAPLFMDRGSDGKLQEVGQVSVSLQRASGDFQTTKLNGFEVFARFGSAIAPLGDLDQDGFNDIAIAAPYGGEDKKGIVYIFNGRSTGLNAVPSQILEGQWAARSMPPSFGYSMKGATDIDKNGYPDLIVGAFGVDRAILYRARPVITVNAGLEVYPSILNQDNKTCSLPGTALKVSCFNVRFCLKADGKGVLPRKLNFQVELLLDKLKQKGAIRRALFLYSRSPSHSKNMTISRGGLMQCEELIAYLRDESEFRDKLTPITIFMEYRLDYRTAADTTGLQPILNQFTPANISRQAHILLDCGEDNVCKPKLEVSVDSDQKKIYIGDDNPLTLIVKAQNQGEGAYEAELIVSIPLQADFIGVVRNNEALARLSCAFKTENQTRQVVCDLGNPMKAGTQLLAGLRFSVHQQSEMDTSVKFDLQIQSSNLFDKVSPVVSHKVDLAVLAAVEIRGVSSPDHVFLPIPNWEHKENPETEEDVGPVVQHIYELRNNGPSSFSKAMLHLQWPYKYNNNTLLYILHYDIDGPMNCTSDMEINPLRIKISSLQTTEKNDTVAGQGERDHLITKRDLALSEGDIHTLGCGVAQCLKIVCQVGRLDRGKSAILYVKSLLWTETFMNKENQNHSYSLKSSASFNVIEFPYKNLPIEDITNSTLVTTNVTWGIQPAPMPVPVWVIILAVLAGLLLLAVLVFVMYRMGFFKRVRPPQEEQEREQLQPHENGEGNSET
Chain of UniProt P48643 (P48643 whole entry): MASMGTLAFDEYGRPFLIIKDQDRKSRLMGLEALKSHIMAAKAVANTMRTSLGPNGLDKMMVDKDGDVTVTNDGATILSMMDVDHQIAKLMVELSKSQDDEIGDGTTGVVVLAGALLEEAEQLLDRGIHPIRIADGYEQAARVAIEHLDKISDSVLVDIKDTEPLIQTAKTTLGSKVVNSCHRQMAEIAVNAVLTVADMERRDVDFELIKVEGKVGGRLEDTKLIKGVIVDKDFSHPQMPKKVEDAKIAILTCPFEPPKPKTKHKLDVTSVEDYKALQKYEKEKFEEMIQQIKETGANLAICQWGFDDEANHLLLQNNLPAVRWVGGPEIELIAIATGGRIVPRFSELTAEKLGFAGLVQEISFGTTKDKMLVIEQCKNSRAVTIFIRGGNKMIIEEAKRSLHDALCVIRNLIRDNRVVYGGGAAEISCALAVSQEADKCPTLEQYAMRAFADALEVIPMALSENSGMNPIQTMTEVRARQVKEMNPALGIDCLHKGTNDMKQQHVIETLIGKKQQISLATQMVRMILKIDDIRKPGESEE
Chain of UniProt Q8NFJ5 (Q8NFJ5 whole entry): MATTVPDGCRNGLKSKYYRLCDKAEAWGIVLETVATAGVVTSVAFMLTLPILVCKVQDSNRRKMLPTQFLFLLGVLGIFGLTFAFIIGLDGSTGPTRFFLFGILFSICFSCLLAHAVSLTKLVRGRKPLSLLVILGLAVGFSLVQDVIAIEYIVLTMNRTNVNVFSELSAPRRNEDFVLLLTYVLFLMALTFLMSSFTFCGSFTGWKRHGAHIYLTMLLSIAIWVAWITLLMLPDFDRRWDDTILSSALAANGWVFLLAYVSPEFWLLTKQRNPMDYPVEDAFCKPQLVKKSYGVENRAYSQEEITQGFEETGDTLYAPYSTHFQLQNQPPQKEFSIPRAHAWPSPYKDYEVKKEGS

Compound in this test: C#CCNC(=O)CCSSCCC(=O)NCCc1ccc(C=O)c(C=O)c1
Kind of test: lysine labeling ratio R10:1 (500 µM / 50 µM probe), SILAC-ABPP in living cells; higher = lower intrinsic lysine reactivity toward the probe, active = 2 or less. Conditions: HeLa; probe concentrations 500 vs 50 µM. The gist of the method: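 In PBS at room temperature, living HeLa cells grown with SILAC light or heavy labels were treated with 50 µM or 500 µM of an alkyne-tagged, disulfide-linked lysine probe, with label swaps in both directions. Analysis was by LC-MS/MS on a TIMS-TOF Pro after click to biotin-azide, neutravidin capture and DTT release. For each lysine, R is the median across forward and reverse replicates of the filtered median high-probe/low-probe MS1 peptide ratio, capped at 20.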
Take “GPI (lysine site: K454) (UniProt P06744)”: the “lysine labeling ratio R10:1” value was 2.77.
The value for “SDC4 (lysine site: K104) (UniProt P31431)” was 3.81; that for “VCL (lysine site: K316) (UniProt P18206)” was 1.77 (active); that for UniProt Q9UHN6 (lysine site: K1262) was 2.6.
In the case of “NUCB1 (lysine site: K177) (UniProt Q02818)”, the “lysine labeling ratio R10:1” value is 1.71 (active).
To UniProt Q15149 (lysine site: K1774) belongs 8.57.
The value for “GPRC5A (lysine site: K14) (UniProt Q8NFJ5)” was 6.52; that for “FLNA (lysine site: K2607) (UniProt P21333)” was 6.14.
To UniProt P62913 (lysine site: K52) belongs 2.77; to “SLC3A2 (lysine site: K298) (UniProt P08195)”, 6.33.
For “S100A11 (lysine site: K55) (UniProt P31949)”, the “lysine labeling ratio R10:1” value is 1.54 (active).
The value for “CCT5 (lysine site: K392) (UniProt P48643)” was 2.73; that for UniProt P62244 (lysine site: K71) was 3.24.
As for UniProt O60462 (lysine site: K755), the “lysine labeling ratio R10:1” value is 2.55.
To “ITGAV (lysine site: K165) (UniProt P06756)” belongs 10.3.
The value for “ITGB1 (lysine site: K551) (UniProt P05556)” was 5.51; that for “PVR (lysine site: K144) (UniProt P15151)” was 4.25.
